# In the supplement of paper PMC12339681:
# Where a name gives a salt, the structure may show the parent alone.
# Test system: PBMC-derived induced microglia-like cells (piMGLC)
# Assay: synaptosome phagocytic index relative to DMSO control (fraction of DMSO); higher = more phagocytosis
# Conditions: concentration: 10 uM (2 uM for compounds listed in Table S2); pretreatment time: 24 h; assay time: 3 h
row,Compound,synaptosome phagocytic index
1,Fc1ccc(-c2ccc3c(c2)[nH]c2ccncc23)cn1,0.711
2,OC(CN1CCN(c2cccc(Cl)c2)CC1)C(c1ccccc1)c1ccccc1 (stereo unspecified),1.01
3,C[C@H]1OC[C@]2(c3cc(NC(=O)c4cnc(C(F)F)cn4)ccc3F)N=C(N)SC[C@H]12 [Elenbecestat],0.918
4,O=C(c1ccc(Cl)cc1)N(Cc1ccccc1)C1CCCCC1,0.616
5,CC(C)c1c(C(=O)Nc2ccccc2)c(-c2ccccc2)c(-c2ccc(F)cc2)n1CC[C@@H](O)C[C@@H](O)CC(=O)O [Atorvastatin_(hemicalcium_salt)],0.823
6,Cc1cc(C)cc(OCC2CNC(=O)O2)c1 (stereo unspecified) [Metaxalone],0.757
7,O=C(O)c1ccccc1O [Salicylic_acid],0.557
8,CS(=O)(=O)c1ccc(C2=C(c3ccccc3)C(=O)OC2)cc1 [Rofecoxib],1.08
9,CC(=O)[C@H]1CC[C@H]2[C@@H]3CC=C4C[C@@H](OS(=O)(=O)O)CC[C@]4(C)[C@H]3CC[C@]12C [Pregnenolone_monosulfate],0.895
10,O=C1Cc2cc(CCN3CCN(c4nsc5ccccc45)CC3)c(Cl)cc2N1 [Ziprasidone_(hydrochloride_monohydrate)],0.51
11,CN1C(=O)[C@@H](NC(=O)c2n[nH]c(Cc3ccccc3)n2)COc2ccccc21,1.15
12,COc1cc2nc(N(C)CCCNC(=O)C3CCCO3)nc(N)c2cc1OC (stereo unspecified) [Alfuzosin],0.938
13,COc1ccc2c3c1O[C@H]1C[C@@H](O)C=C[C@@]31CCN(C)C2 [Galanthamine],0.617
14,Nc1ccn([C@@H]2CS[C@H](CO)O2)c(=O)n1 [Lamivudine],0.89
15,NC1CCN(c2cccc(Cl)n2)CC1,0.648
16,O=C(O)CCCc1ccccc1 [Sodium_4-phenylbutyrate],0.996
17,CCc1cc2c(cc1N1CCC(N3CCOCC3)CC1)C(C)(C)c1[nH]c3cc(C#N)ccc3c1C2=O [Alectinib_(Hydrochloride)],0.192
18,Cc1cn([C@H]2C=C[C@@H](CO)O2)c(=O)[nH]c1=O [Stavudine],0.555

row,Compound,synaptosome phagocytic index
1,C[C@@H](Nc1nc(N[C@H](C)C(F)(F)F)nc(-c2cccc(Cl)n2)n1)C(F)(F)F [Vorasidenib],0.481
2,COc1ncccc1-c1cnn2ccc(N3CCN(C(=O)OC(C)C)CC3)nc12,0.708
3,CC(C)(O/N=C(\C(=O)N[C@@H]1C(=O)N2C(C(=O)[O-])=C(C[n+]3ccccc3)CS[C@H]12)c1csc(N)n1)C(=O)O [Ceftazidime],1.05
4,CN1CCN(C2=Nc3cc(Cl)ccc3Nc3ccccc32)CC1 [Clozapine],0.697
5,CN(C)CCOC(C)(c1ccccc1)c1ccccn1 (stereo unspecified) [Doxylamine_(succinate)],0.833
6,O=c1n(CCCN2CCN(c3cccc(Cl)c3)CC2)nc2ccccn12 [Trazodone_(hydrochloride)],1.39
7,NC[C@H]1CC[C@H](C(=O)O)CC1 [Tranexamic_acid],0.927
8,CC(C)OC(=O)NC1CCN(Cc2cc(Cl)c3cccnc3c2O)CC1,0.609
9,CC[C@H](COc1cccnc1C1CCN(C(=O)[C@@H](Cc2ccc(Cl)cc2Cl)NC(=O)N2CCCC2)CC1)N1CCCC1,0.292
10,CC[C@H](CO)Nc1nc(NCc2ccccc2)c2ncn(C(C)C)c2n1 [Seliciclib],0.569
11,COC(=O)/C=C/c1ccc(O)c(OC)c1 [Ferulic_acid_methyl_ester],0.783
12,CC[C@]1(O)C[C@H]2CN(CCc3c([nH]c4ccccc34)[C@@](C(=O)OC)(c3cc4c(cc3OC)N(C=O)[C@H]3[C@@](O)(C(=O)OC)[C@H](OC(C)=O)[C@]5(CC)C=CCN6CC[C@]43[C@@H]65)C2)C1 [Vincristine_(sulfate)],1.04
13,O=c1ncn2nc(Sc3ccc(F)cc3F)ccc2c1-c1c(Cl)cccc1Cl [Neflamapimod],0.984
14,CC1(C)S[C@@H]2[C@H](NC(=O)[C@H](NC(=O)N3CCN(S(C)(=O)=O)C3=O)c3ccccc3)C(=O)N2[C@H]1C(=O)O [Mezlocillin_(sodium)],0.977
15,CNCCCC1c2ccccc2C=Cc2ccccc21 [Protriptyline_(hydrochloride)],0.93
16,CCCc1nc(C)c2c(O)nc(-c3cc(S(=O)(=O)N4CCN(CC)CC4)ccc3OCC)nn12 [Vardenafil_(hydrochloride)],1.16
17,CO/N=C(\C(=O)N[C@@H]1C(=O)N2C(C(=O)O)=C(C[N+]3(C)CCCC3)CS[C@H]12)c1csc(N)n1 [Cefepime_(Dihydrochloride_Monohydrate)],0.597
18,NC(=O)c1ccc(OCCCN2CC3CCCC3C2)cc1 (stereo unspecified),0.933
